# According to PubChem BioAssay (NCATS):
# Records with an inconclusive call do not appear. Where a call stands in place of a potency, no number is given. Unmarked numbers belong to inactive results. Calls of active or inactive are those of the source. The call rests on the fitted dose curve; in most records, active means well fitted curve in the direction sought with a large enough effect; inconclusive means small, poorly fitted or top-dose-only effect, or another doubt; inactive means no such curve, though single readings can be large; an effect the other way counts as inactive or inconclusive.
# Legend:
# [1] = biological target: Cellular tumor antigen p53 (Homo sapiens) (UniProt P04637); assay: Primary qHTS for small molecule compounds that upregulate eGFP-tagged delta133p53alpha (in N-terminal) cells. (AID 2060322); details: NCI-H358 eGFP-delta133p53alpha fluorescence, 24 h; activation: active compounds read high; further: nearly all actives have a fitted effect of over 75% in size; further: potency means the concentration at half of the fitted maximal effect;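 on activation: cells pre-induced with doxycycline then dosed without doxycycline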
# Sequence of Cellular tumor antigen p53 (Homo sapiens) (P04637 whole entry, looked up): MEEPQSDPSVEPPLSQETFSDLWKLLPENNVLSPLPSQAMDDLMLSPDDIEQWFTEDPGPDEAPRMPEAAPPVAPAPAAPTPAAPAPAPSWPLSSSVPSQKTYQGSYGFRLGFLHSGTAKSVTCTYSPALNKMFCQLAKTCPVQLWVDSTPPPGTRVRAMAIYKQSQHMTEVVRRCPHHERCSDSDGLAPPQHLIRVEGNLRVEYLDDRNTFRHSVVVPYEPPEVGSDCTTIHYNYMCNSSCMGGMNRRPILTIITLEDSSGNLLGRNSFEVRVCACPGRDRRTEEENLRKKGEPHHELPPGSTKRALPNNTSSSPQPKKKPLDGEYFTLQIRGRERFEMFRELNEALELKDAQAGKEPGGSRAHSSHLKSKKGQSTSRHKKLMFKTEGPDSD
# Outline: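 NCI-H358 cells pre-induced 24 h with 10 ng/ml doxycycline for eGFP-delta133p53alpha, plated dox-free and exposed 24 h at 37C to titrated compounds. Fixed, Hoechst-stained; gated GFP peak intensity by laser scanning cytometry, normalized to DMSO (0%) and 57.5 uM 5-azacytidine (100%).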
# [2] = biological target: Aldehyde dehydrogenase, mitochondrial (Homo sapiens) (UniProt P05091); assay: qHTS for Inhibitors of the Aldehyde Dehydrogenase Family (ALDH2) Primary screen (AID 2061308); details: ALDH2 enzyme inhibition qHTS, 1536-well; series mostly up to 56 µM; further: nearly all actives have a fitted effect of over 55% in size
Compound,activation [1],Potency [2],Potency [1]
CC(=O)N1CCc2ccc(O)c(OC3OC(COC4OCC(O)(CO)C4O)C(O)C(O)C3O)c2C1Cc1ccc(O)cc1 (configuration not stated),-0.763%,inactive,
COc1c2cc(c(O[C@@H]3O[C@H](CO)[C@@H](O)[C@H](O)[C@H]3O)c1OC)CCCCC(O)CCc1ccc(O)c-2c1 (some centres not stated),8.93%,inactive,
O=C(O)c1ccnc2cc(-c3nc4ccccc4n3CCN3CCCCC3)sc12,-1.79%,inactive,
COc1cc([C@H]2OC[C@](O)(Cc3ccc(O[C@@H]4O[C@H](CO)[C@@H](O)[C@H](O)[C@H]4O)c(OC)c3)[C@@H]2CO)ccc1O,-1.53%,inactive,
COc1cc([C@H]2OC[C@]3(OC(C)=O)[C@@H](c4ccc(O[C@@H]5O[C@H](CO)[C@@H](O)[C@H](O)[C@H]5O)c(OC)c4)OC[C@H]23)ccc1O,-3.82%,inactive,
COc1cc(/C=C/C(=O)OC[C@H]2O[C@@H](OC3CC(C)=C(C(=O)O)C(C)(C)C3)[C@H](O)[C@@H](O)[C@@H]2O)cc(OC)c1O (some centres not stated),-16.8%,inactive,
C(#Cc1nc2ncccc2nc1OCCN1CCCC1)c1ccccc1,,inactive,6.75 µM (active)
C=C1CC[C@@H]2[C@](C)(CO)[C@H](O)CC[C@@]2(C)[C@@H]1/C=C/C1=CCOC1=O,-12.2%,inactive,
C[C@@H]1O[C@@H](O[C@H]2[C@@H]3C=CO[C@@H](O[C@@H]4O[C@H](CO)[C@@H](O)[C@H](O)[C@H]4O)[C@@H]3[C@@]3(CO)O[C@@H]23)[C@H](O)[C@H](OC(=O)/C=C/c2ccc(O)c(O)c2)[C@H]1O,2.29%,inactive,
CC1(C(=O)O)CC[C@]2(C(=O)OC3OC(CO)C(O)C(O)C3O)CC[C@]3(C)C(=CCC4[C@@]5(C)CC[C@H](OC6OCC(O)C(O)C6OC6OC(CO)C(O)C(O)C6O)C(C)(C)C5CC[C@]43C)C2C1 (some centres not stated),-5.34%,inactive,
C=C1C(=O)O[C@H]2CC(=C)[C@H]3CC[C@@](C)(O)[C@@H]3CC12 (some centres not stated),,inactive,15.1 µM (active)
COc1cc(CC(COC2OC(CO)C(O)C(O)C2O)c2cc(/C=C/CO)cc(OC)c2O)ccc1O (configuration not stated),-6.25%,inactive,
COc1cc(/C=C/CO[C@@H]2O[C@H](CO)[C@@H](O)[C@H](O)[C@H]2O)cc(OC)c1O[C@@H]1O[C@H](CO)[C@@H](O)[C@H](O)[C@H]1O,0.893%,inactive,
CC(=O)c1c(C)cccc1O[C@@H]1O[C@H](CO)[C@@H](O)[C@H](O)[C@H]1O,13%,inactive,
CC(C/C=C/C(C)(C)O)C1CCC(C)(O)C(O)C1 (configuration not stated),-11.5%,inactive,
C[C@@H](OC(=O)/C=C/c1ccc(O)cc1)C1=C[C@]2(C=C[C@@H]3C(C(=O)O)=CO[C@@H](O[C@@H]4O[C@H](CO[C@@H]5O[C@H](CO)[C@@H](O)[C@H](O)[C@H]5O)[C@@H](O)[C@H](O)[C@H]4O)[C@@H]32)OC1=O,-5.34%,inactive,
O=C(c1ccc(C#Cc2cccc(F)c2)cn1)N1CC2CC2C1 (configuration not stated),-1%,inactive,
COc1cc(C2OCC3C(c4ccc(OC5OC(CO)C(O)C(O)C5O)c(OC)c4)OCC23)ccc1O (configuration not stated),-24.4%,inactive,
O=C(O)CCc1nccc2c1[nH]c1ccccc12,8.93%,inactive,
COC(=O)C1=CO[C@@H](O[C@@H]2O[C@H](CO[C@@H]3O[C@H](COC(=O)/C=C/c4cc(OC)c(O)c(OC)c4)[C@@H](O)[C@H](O)[C@H]3O)[C@@H](O)[C@H](O)[C@H]2O)[C@@H]2C(CO)=CC[C@H]12,-14.3%,inactive,
CC(NCc1ccc(OCc2cccc(F)c2)cc1)C(N)=O (configuration not stated),-7.16%,inactive,

Compound,activation [1],Potency [2],Potency [1]
CC(C)CC1NC(=O)C2CC3(O)c4ccccc4NC3N2C1=O (configuration not stated),-9.92%,inactive,
O=C(O[C@H]1[C@@H]2C[C@@H]3OC[C@](O)([C@@H]1Cl)[C@H]2C(O[C@@H]1O[C@H](CO)[C@@H](O)[C@H](O)[C@H]1O)O3)c1ccc(O)c(O)c1 (some centres not stated),-22.1%,inactive,
O=C(/C=C/c1ccc(O)c(O)c1)O[C@H]1[C@@H]2C=CO[C@@H](O[C@@H]3O[C@H](CO)[C@@H](O)[C@H](O)[C@H]3O)[C@@H]2[C@@]2(CO)O[C@@H]12,22.3%,inactive,
C=C1CC2OC(=O)C(=C)C2C(O)/C=C(\C)CCC1O (configuration not stated),,inactive,26.9 µM (active)
NC(=O)[C@@H]1CC[C@H](c2ccc(OCc3ccccc3F)cc2)N1,-11.6%,inactive,
C=C1CCC2(C(=O)OC3OC(CO)C(O)C(O)C3O)CCC3(C)C(=CCC4C5(C)CCC(OC6OC(CO)C(OC7OC(C)C(O)C(O)C7O)C(OC7OCC(O)C(O)C7O)C6O)C(C)(C)C5CCC43C)C2C1 (configuration not stated),14.3%,inactive,
OC[C@H]1O[C@@H](OC/C=C/c2ccc(O)cc2)[C@H](O)[C@@H](O)[C@@H]1O,12.5%,inactive,
CC1CCC2C(C(=O)O)=CC3(O)CC(C)(C)CC123 (configuration not stated),-22.3%,inactive,
C=C[C@H]1[C@H](O[C@@H]2O[C@H](CO)[C@@H](O)[C@H](OC(=O)/C=C/c3ccc(O)c(OC)c3)[C@H]2O)OC=C2C(=O)OCC[C@]21O,-1.53%,inactive,
COC(=O)C1=COC(O[C@@H]2O[C@H](CO)[C@@H](O)[C@H](O)[C@H]2O)/C(=C\COC(=O)c2ccc(OC3OC(CO)C(O)C(O)C3O)c(OC)c2)C1CC(=O)OCCc1ccc(O)cc1 (some centres not stated),-11.5%,inactive,
COc1ccc([C@@H]2OC[C@H]3[C@@H]2CO[C@@H]3c2ccc(OC3OC(CO)C(O)C(O)C3O)c(OC)c2)cc1OC (some centres not stated),10.7%,inactive,
O=C(/C=C/c1ccc(O)c(O)c1)OC[C@H]1O[C@@H](OC2CCCCC2O)[C@H](O)[C@@H](O)[C@@H]1O (some centres not stated),-3.05%,inactive,
COc1cc(/C=C/C(=O)O[C@H]2[C@H](O)[C@@H](CO)O[C@@]2(CO)O[C@H]2O[C@H](COC(=O)c3ccc(O)cc3)[C@@H](O)[C@H](O)[C@H]2O)cc(OC)c1OC,-19.8%,inactive,
Cc1c(-c2ccc3c(c2)OCO3)oc2ccc(C(O)C(C)O)cc12 (configuration not stated),-8.4%,inactive,
CC1=C(CCC(C)O[C@@H]2O[C@H](CO)[C@@H](O)[C@H](O)[C@H]2O)C(C)(C)CC(O)C1 (some centres not stated),-7.63%,inactive,
OC[C@H]1O[C@@H](OCc2ccccc2)[C@H](O)[C@@H](O)[C@@H]1O,-9.16%,inactive,
OC[C@H]1O[C@@H](Oc2cc(O)cc(-c3cc4ccc(O[C@@H]5O[C@H](CO)[C@@H](O)[C@H](O)[C@H]5O)cc4o3)c2)[C@H](O)[C@@H](O)[C@@H]1O,-14.3%,inactive,
C=C[C@@]1(C)C=C2C(=O)C(O)=C3[C@](C)(C(=O)O)CC[C@@H]4C[C@]34[C@]2(O)C(=O)C1,,inactive,6.59 µM (active)
C[C@@H]1O[C@@H](O[C@H]2[C@H](O)[C@@H](O)[C@H](OC(=O)[C@]34CCC(C)(C)C[C@H]3C3=CCC5[C@@]6(C)CC[C@H](O[C@@H]7O[C@H](C(=O)O)[C@@H](O)[C@H](O)[C@H]7O)C(C)(C)C6CC[C@@]5(C)[C@]3(C)CC4)O[C@@H]2CO)[C@H](O)[C@H](O)[C@H]1O (some centres not stated),-9.16%,inactive,
COC(=O)C1=CO[C@@H](O[C@@H]2O[C@H](CO)[C@@H](O)[C@H](O)[C@H]2O)[C@@H]2[C@@H](C)[C@@H](O)C[C@H]12,-11.5%,inactive,
